Assay outcomes as filed in PubChem.
A selection: hits, their analogues and other compounds. The true share with any hit is near 3.4%.
Cardio protect = myocardial damage modulation in H9c2 cells; H9c2 cardiomyocytes, H2O2 injury protection, ATPLite, 2 h; protection from H2O2 cell death, % at 20 µM; 360,000 tested, 0.63% active;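 active = compounds giving at least 50% protection of heart cells from peroxide-induced death in the single-dose screen, raw or plate-pattern-corrected value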
FXN GAA850 act = activators of GAA850 frataxin (FXN) promoter; HEK293 lucGAA850 FXN promoter luciferase reporter, 24 h; percent of 10 µM SAHA response; activation, % at 6 µM; 360,000 tested, 0.56% active; AID 540364;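 active = activation above the average of all compounds screened plus 3 SD, cutoff fixed separately per campaign, cut at about 7.5% in these data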
Gli-Sufu block = Gli-Sufu pathway antagonism; Sufu-KO-LIGHT fibroblasts, Gli luciferase reporter luminescence; 340,000 tested, 0.74% active; inhibition, % at 5 µM;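 active = inhibition above about 55%, limit read from the data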
SMARCA2 activ = increases SMARCA2 function in MMTV reporter cells | MG213 cells, MMTV-luciferase reporter, dexamethasone, overnight | activation, % at 9.1 µM | 370,000 tested, 1% active | AID 652017; in the data active = activation above about 7.8%
NR2F2 inh = blocks human COUP-TFII nuclear receptor; HEK293T NGFI-A luciferase reporter, luminescence; inhibition, % at 8.6 µM; 370,000 tested, 0.7% active;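 active = inhibition above a per-plate cutoff, mean inhibition of test wells between control levels plus 3 SD, cut at about 38% in these data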;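 note: cells cotransfected with COUP-TFII expression vector driving the NGFI-A reporter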
Target sequence (P24468 whole entry, looked up): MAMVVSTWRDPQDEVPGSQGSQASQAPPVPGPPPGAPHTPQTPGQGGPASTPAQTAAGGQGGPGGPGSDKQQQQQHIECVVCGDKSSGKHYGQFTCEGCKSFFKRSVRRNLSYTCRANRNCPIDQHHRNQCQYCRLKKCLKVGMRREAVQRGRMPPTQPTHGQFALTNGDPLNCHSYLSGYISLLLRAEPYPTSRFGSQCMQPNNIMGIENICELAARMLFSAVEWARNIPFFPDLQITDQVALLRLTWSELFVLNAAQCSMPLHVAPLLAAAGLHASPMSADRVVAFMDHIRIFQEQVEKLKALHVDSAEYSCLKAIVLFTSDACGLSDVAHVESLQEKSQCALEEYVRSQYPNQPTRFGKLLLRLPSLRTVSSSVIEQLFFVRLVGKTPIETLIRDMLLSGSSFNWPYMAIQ
GalR3 antag = human GalR3 antagonism | inhibition, % at 3 µM | HEK293 GalR3-CNG cAMP membrane potential fluorescence; galR3 body fused to GalR1 C-terminus | 360,000 tested, 0.44% active | O60755 | AID 651719;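 active = inhibition above the screen-wide average plus 3 SD, cut at about 13% in these data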;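 note: forskolin and galanin both at EC90 stimulate the cells; cAMP rise reported by CNG channel membrane potential dye signal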
SMARCA2 act conf = confirmation of SMARCA2 (BRM) function activators. MG213 cells, MMTV-luciferase with dexamethasone, luminescence, overnight; MG213 cells expressing E1A, Rb sequestered; DMSO wells 0%, reference activator 100%. activation, % at 9.1 µM. 3,500 tested, 30% active. shares compounds with SMARCA2 activ;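 active = activation above its plate's cutoff, the mean activation of tested wells plus 3 SD, cut at about 7.9% in these data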
GAL4-VP16 Luc = activates GAL4-VP16 luciferase, flagging SMARCA2 activator hits; shares compounds with SMARCA2 activ; HEK293 GAL4-VP16 pG5luc reporter, luciferase luminescence; scaled: DMSO wells 0%, SAHA wells 100%; activation, % at 9.1 µM; 3,500 tested, 41% active; AID 686939;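 active = activation above the solvent-only control well mean plus 3 SD, averaged across control plates, cut at about 5.2% in these data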
Hits are given with their value; . = inactive; / = not tested or not shown.

SMILES | Cardio protect | FXN GAA850 act | Gli-Sufu block | SMARCA2 activ | NR2F2 inh | GalR3 antag | SMARCA2 act conf | GAL4-VP16 Luc
CCn1c(/C=C/c2cccc([N+](=O)[O-])c2)nc2ccccc2c1=O | . | . | . | . | . | . | / | /
COC(=O)c1cc(C(=O)Nc2nnc(CC(C)C)s2)cc([N+](=O)[O-])c1 | . | . | . | 12 | . | . | . | .
COc1ccc2oc(-c3ccncc3)cc(=O)c2c1 | . | . | . | 8.7 | . | . | 12.9 | 6.5
O=C(Nc1ccccc1)c1cc2ccccc2o1 | . | . | . | 13 | . | . | . | .
O=C(CSc1nnc(-c2ccc(O)cc2)o1)Nc1ccccc1 | . | . | . | 8.6 | . | . | 11 | 8.1
C/C(=N\NC(=O)c1ccccn1)c1ccc(C(=O)O)s1 | / | / | / | . | . | . | / | /
Cc1ccc(/C=C(\NC(=O)c2ccc(C)cc2)c2nc(=S)[nH][nH]2)cc1 | . | . | . | 10 | . | . | . | .
Fc1ccccc1COc1cccc(/C=N/n2cnnc2)c1 | . | . | . | . | . | . | / | /
Fc1ccc(COc2ccccc2C(=S)N2CCCC2)cc1 | . | . | . | . | . | . | / | /
OCCN1CCN(CC(O)COc2ccc(C34CC5CC(CC(C5)C3)C4)cc2)CC1 (centres undefined) | . | . | . | . | . | . | / | /
C[n+]1ccccc1/C=C1\Sc2ccccc2N1CCO | . | . | . | . | . | . | / | /
COCCN1CCN(C(=O)c2cc(COc3ccc(Cl)cc3OC)on2)CC1 | . | . | . | 8.3 | . | . | 14 | 9.7
O=C(CN1CCCCC1)Nc1c2c(nc3ccccc13)N(c1ccccc1)CC2 | . | . | . | 11 | . | . | 9.4 | .
OC(c1ccccc1)(c1ccccc1)C1CCN(CCCNc2ccccc2Br)CC1 | / | / | / | . | . | / | / | /
CC1(c2nnnn2Cc2ccccc2)CCC(=O)N1CCc1ccccc1F (centres undefined) | / | / | / | . | . | . | / | /
Cc1cc(NC(=O)CC2CCCC2)ccc1Br | . | . | . | 11.0 | . | . | . | 8.6
O=C(COc1ccccc1)NCC1(N2CCCCC2)CCCCC1 | . | . | . | 9.6 | . | . | . | .
O=C(NNC1=C(C(=O)C(F)(F)F)CCC1)c1ccccc1O | . | . | . | . | . | . | / | /
Cn1nnnc1SCC(=O)Nc1nc2c(s1)CCCC2 | . | . | . | 11 | . | . | . | 9.0
O=C(NCc1ccccc1)C(c1ccco1)N1CCN(c2ccccc2F)CC1 (centres undefined) | / | / | / | . | . | . | / | /
O=C(CCCc1ccccn1)c1ccc(-c2ccccc2)cc1 | . | . | . | 8.6 | . | . | . | 6.4
CCc1nnc(NC(=O)c2cccc(NC(=O)C(C)C)c2)s1 | . | . | . | 8.8 | . | . | . | 5.9
Cc1ccc(-c2cnc3ccccc3n2)cc1C | . | . | . | 8.2 | . | . | . | 9.4
COC(=O)c1cc(S(=O)(=O)N2CCCCCC2)c[nH]1 | . | . | . | / | / | / | / | /
COc1ccc(OC)c(N=C2SCCCN2C(=O)c2ccc(N3C(=O)CCC3=O)cc2)c1 | / | / | / | . | . | . | / | /
SMILES | Cardio protect | FXN GAA850 act | Gli-Sufu block | SMARCA2 activ | NR2F2 inh | GalR3 antag | SMARCA2 act conf | GAL4-VP16 Luc
COc1ccc(NC(=O)Cn2c(CCC(=O)O)ccc2-c2ccc(C)cc2)cc1 | . | . | . | . | . | . | / | /
Cc1ccc(N=Nc2[nH]c3ccccc3c2O)cc1 | . | . | . | 9.1 | . | . | 14 | .
CCN(CC)CCCNc1nc2cc(OC)c(OC)cc2c2nc(-c3ccccc3)nn12 | . | . | . | . | . | . | / | /
COc1ccc2c(CCNC(=O)c3ccco3)c[nH]c2c1 | . | . | . | 9.6 | . | . | . | .
Cc1cc(Cl)c(S(=O)(=O)N2CCCCCC2)cc1OCC(=O)NC1CCCCC1 | . | . | . | . | . | . | / | /
OC[C@@H]1CN(Cc2ccccc2)C[C@H](n2ccc3c(N4CCCC4)ncnc32)O1 | . | . | / | . | . | . | / | /
O=C(N/N=C/C1CC2CCC1C2)c1ccc2c(c1)OCO2 (centres undefined) | . | . | . | 8.2 | . | . | . | .
O=C(O)c1ccc(COc2ccc3ccccc3c2)o1 | . | . | . | 8.6 | . | . | . | 8.7
CCN(CC)C(=S)SCC(=O)Nc1nc(=O)c2ccccc2s1 | . | . | . | 8.5 | . | . | . | .
CC(C)C(=O)Nc1cccc(NC(=O)c2cc3ccccc3o2)c1 | . | . | . | 9.4 | . | . | . | 10
CCN(CC)S(=O)(=O)c1cc(C(=O)OCC(=O)NC2CCCc3ccccc32)ccc1C (centres undefined) | . | . | . | 11 | . | . | . | .
COc1cc(OC)nc(C(NC(=O)C2CCN(Cc3c[nH]c4ccccc34)CC2)c2ccc(Cl)cc2)n1 (centres undefined) | . | . | / | 12 | . | . | . | .
COc1cccc2cc(NC(=O)C3CCCCC3)c(=O)oc12 | . | . | . | 12.2 | . | . | 7.8 | 10.4
COc1cc(/C=N/NC(N)=O)c(Br)cc1OCC(=O)Nc1ccccc1C | . | . | . | . | . | . | / | /
NC(=O)c1ccsc1NC(=O)COC(=O)Cc1ccccc1Cl | . | . | . | . | . | . | / | /
CCn1c(C)cs/c1=N\S(=O)(=O)c1ccccc1 | . | . | . | . | . | . | / | /
Cc1cccc(C)c1NC(=O)C1(C)CSCC(=O)N1C1CCN(Cc2ccccc2)CC1 (centres undefined) | / | / | / | . | . | . | / | /
Cc1ccc(C(=O)Nc2ccc(F)cc2)cc1NC1=NC2CS(=O)(=O)CC2S1 (centres undefined) | . | . | . | 9.8 | . | . | . | .
CC(/C=N/NC(=O)c1ccco1)=C\c1ccccc1 | . | . | . | 9.4 | . | . | 11.1 | 6.1
CCC(=O)Nc1cccc(NC(=S)NC(=O)c2cccs2)c1 | . | . | . | 11 | . | . | . | 9.4
CCCCNC(=O)c1ccc(N2CCOCC2)c(NS(=O)(=O)c2ccc(OC)cc2)c1 | . | . | . | . | . | . | / | /
COc1cc(/C=C2/SC(=Nc3ccc(O)cc3)NC2=O)cc(OC)c1O | . | . | . | 8.9 | . | . | . | .
O=C1NC(=Nc2cccnc2)S/C1=C/c1ccc(F)cc1 | . | . | . | 8.4 | . | . | . | .
Cc1ccc(N2Cc3ccccc3C2=S)cc1 | . | . | . | 12.6 | . | . | 11.9 | 11.4
COc1ccccc1NS(=O)(=O)c1cc(NC(=O)c2ccc(NC(C)=O)cc2)ccc1N1CCOCC1 | . | . | . | 17.5 | . | . | 16.2 | .
COC(=O)[C@H](C(C)C)N1Cc2nnn(Cc3ccccc3)c2-c2cc(F)ccc2S1(=O)=O | / | / | / | . | . | / | / | /
Cc1oncc1C(=O)Nc1ccc2ccccc2c1 | . | . | . | 9.1 | . | . | 9.3 | .
C/C(=N\NC(=O)Cc1c(C)[nH][nH]c1=O)c1ccc(Cl)c(Cl)c1 | . | . | . | 8.0 | . | . | . | .
CCOC(=O)c1c(O)c2c([nH]c1=O)CCCC2 | . | . | . | . | . | . | / | /
